Data published in PubChem BioAssay AID720532 (National Center for Advancing Translational Sciences (NCATS), 2013).
Where “and” joins values, the source holds several entries; their conditions need not be identical. Equal values may be shown once. Screen size: about 18,000 compounds; about 1,200 (6.7%) were called active. Inconclusive results (about 16%) are left out. Calls come from the whole dose curve; tested in HEK293 cells. The entries come from a sample that favours actives as a whole. Entries that show only a call come without a potency. A structure can be active in one record and inactive in another.

Assay: qHTS for Inhibitors of binding or entry into cells for Marburg Virus
Conditions: Marburg virus pseudotype entry/binding inhibition, cell-based; series mostly up to 49.2 µM
Potency is the fitted concentration of half-maximal effect.

Compound | activity change, negative = inhibition | Potency
COC(=O)Nc1nc2ccc(Sc3ccccc3)cc2[nH]1 | inactive | –
OCCN1CCN(CC/C=C2\c3ccccc3Sc3ccc(C(F)(F)F)cc32)CC1 | – | 12.6 µM (active)
COc1ccc([C@]23Cc4cc(OC)c(OC)cc4[C@H](O2)c2c(cc(C)oc2=O)O3)cc1 | 8.88% [at 8.59 µM] (inactive) | –
COc1ccc(CC(N)C(=O)NC2C(O)[C@H](n3cnc4c(N(C)C)ncnc43)O[C@@H]2CO)cc1 (stereo partly specified) | – | 3.98 µM (active)
CCCCC/C=C\C/C=C\CCCCCCCCCC(N)=O | inactive | –
COc1cc(OC)c2c(c1Cl)OC1(C2=O)C(O)=CC(=O)CC1C (stereo unspecified) | inactive | –
COC(=O)C(C(=O)OC)[C@@H](NC=O)c1ccccc1 | inactive | –
Cc1ccc(NC(=O)O[C@@H]2C(=O)c3cc(Br)ccc3O[C@H]2c2ccc3c(c2)OCO3)cc1Br | inactive | –
O=C(O)C1CCCN(CCC=C(c2ccccc2)c2ccccc2)C1 (stereo unspecified) | inactive | –
CN1C(=O)CN2CCc3ccccc3C2c2cc(Cl)ccc21 (stereo unspecified) | inactive | –
COc1ccc(C2=C(N3CCc4ccccc43)C(=O)NC2=O)cc1 | inactive | –
CC/C=C\C/C=C\C/C=C\C/C=C\C/C=C\C/C=C\CCC(=O)NC(C)C(=O)O (stereo unspecified) | inactive | –
COc1ccc(-c2nc3c(c4c2C[C@H](c2ccccc2)OC4)CN(C(=O)c2ccco2)CC3)c(C)c1 | 13.2% [at 8.59 µM] (inactive) | –
CC[N+]1(CCOC(=O)C(O)(c2ccccc2)c2ccccc2)CCCCC1 | inactive | –
H-EHIPA-OH | inactive | –
CCC(C(=O)OCCN(CC)CC)c1ccccc1 (stereo unspecified) | inactive | –
COCCN1C(=S)NC(c2cccc(F)c2)C(C(=O)OC)=C1C (stereo unspecified) | 20.9% [at 8.59 µM] (inactive) | –
COc1ccc2[nH]cc(CCNc3nc(-c4cccc(NS(C)(=O)=O)c4)nc4ccccc34)c2c1 | inactive | –
CC(C)NC[C@H](O)c1ccc2ccccc2c1 | inactive | –

Compound | activity change, negative = inhibition | Potency
C=C1/C(=C\C=C2\CCCC3(C)C2CCC3C(C)/C=C/C(O)C2CC2)CC(O)CC1O (stereo unspecified) | inactive | –
O=C(c1ccc(F)cc1)C1CCN(CCCCc2ccccc2)CC1 | – | 15.8 µM (active)
CC[C@H](C)[C@H](NC(=O)[C@H](Cc1ccc(O)cc1)NC(=O)[C@@H](NC(=O)[C@H](CCCN=C(N)N)NC(=O)[C@@H](N)CC(=O)O)C(C)C)C(=O)N[C@@H](Cc1cnc[nH]1)C(=O)N1CCC[C@H]1C(=O)N[C@@H](Cc1ccccc1)C(=O)O | inactive | –
C1CC[C@H]([C@@]23C[C@H](C[C@H]4CCCN[C@H]42)[C@@H]2CCCCN2C3)NC1 | – | 12.6 µM (active)
CC[C@H](C)[C@H](NC(=O)[C@H](CCCNC(=N)N)NC(=O)[C@H](CCCNC(=N)N)NC(=O)[C@H](CC(C)C)NC(=O)[C@H](Cc1ccccc1)NC(=O)CNC(=O)CNC(=O)[C@@H](N)Cc1ccc(O)cc1)C(=O)N[C@@H](CCCNC(=N)N)C(=O)N1CCC[C@H]1C(=O)N[C@@H](CCCCN)C(=O)N[C@@H](CC(C)C)C(=O)N[C@@H](CCCCN)C(=O)N[C@@H](Cc1c[nH]c2ccccc12)C(=O)N[C@@H](CC(=O)O)C(=O)N[C@@H](CC(N)=O)C(=O)N[C@@H](CCC(N)=O)C(=O)O | inactive | –
COC(=O)c1cc(C(=O)OC)n2ccc3cc(OC)c(OC)cc3c12 | 51.8% [at 8.59 µM] (inactive) | –
COC(=O)Nc1nc2ccc(Oc3ccc(NC(=O)Nc4cccc(Cl)c4)cc3)cc2[nH]1 | – | 4.99 µM (active)
COc1ccc(C2CC(=O)Oc3ccc(C(C)(C)C)cc32)cc1 (stereo unspecified) | inactive | –
COc1ccc(CNS(=O)(=O)c2cc(Br)ccc2Br)cc1 | inactive | –
C=C/C1=C/Cc2ccccc2[C@H](C[N+](=O)[O-])C(C(=O)OC)(C(=O)OC)C1 | inactive | –
CC(=O)OC[C@H]1O[C@H](C#Cc2ccccc2)C=C[C@@H]1OC(C)=O | 21% [at 8.59 µM] (inactive) | –
CC(=O)OC[C@H]1O[C@@H](O[C@H]2[C@H](O)[C@@H](OC(=O)c3ccccc3C(=O)O)[C@H](O)O[C@@H]2COC(C)=O)[C@H](O)[C@@H](OC(=O)c2ccccc2C(=O)O)[C@@H]1O | – | 3.55 µM (active)
O=C(O)C[C@@H]1NC(=O)[C@H](Cc2ccccc2)NC1=O | inactive | –
C[C@H](CO)NS(=O)(=O)c1ccc(Br)cc1F | inactive | –
CCOC(=O)N1CCN(Cc2ccc3c(c2)CN(C(=O)c2cccc(-n4cccn4)c2)CCO3)CC1 | inactive | –
COC(=O)C(C(=O)OC)C1c2ccccc2C=C(C2CC2)N1C(=O)OC (stereo unspecified) | inactive | –
CC(=O)[O][Sn]([c]1ccccc1)([c]1ccccc1)[c]1ccccc1 | – | 1 µM (active)
Cc1cccc([C@H]2[C@@H]3C=CC[C@@H](C)[C@@H]3C(=O)N2Cc2ccccc2)c1 | inactive | –
FC(F)(F)c1ccc(-c2nn3ncccc3c2-c2ccnc(Nc3ccc4c(c3)OCCO4)n2)cc1 | inactive | –

Compound | activity change, negative = inhibition | Potency
O=C(OCCN1CCOCC1)C1(c2ccccc2)CCCCC1 | – | inactive and 31.6 µM (active)
CC/C=C\C/C=C\C/C=C\C/C=C\C/C=C\C/C=C\CCC(=O)NCCc1ccc(O)c(O)c1 | inactive | –
S=C(NCCCc1cnc[nH]1)NCCCN(Cc1ccc(Cl)c(Cl)c1)c1ccc(Br)cn1 | – | 20 µM (active)
CC1=C(/C=C/C(C)=C/C=C/C(C)=C/C=C/C=C(C)/C=C/C=C(C)/C=C/C(=O)[C@]2(C)C[C@@H](O)CC2(C)C)C(C)(C)C[C@H](O)C1 | inactive | –
Cc1cccc(CN2CCN(C3CN(Cc4cn(Cc5ccccc5F)nn4)S(=O)(=O)C3)CC2)c1 (stereo unspecified) | inactive | –
COC1CC(OC2CC[C@@]3(C=O)C4CC[C@]5(C)C(C6=CC(=O)OC6)CC[C@@]5(O)C4CC[C@]3(O)C2)OC(C)C1O (stereo partly specified) | – | 0.251 µM (active)
COc1cccc(CC(=O)N2CCc3nc(COc4ccccc4)c4c(c3C2)CO[C@@H](C)C4)c1 | -8.64% [at 8.59 µM] (inactive) | –
Nc1ccc2c3c(cccc13)C(=O)NC2=O | inactive | –
CC(C)c1cc(C(=O)N2CCOc3ccc(CN4CCC(Oc5cccnc5)CC4)cc3C2)n[nH]1 | inactive | –
COc1ccccc1CNc1ncnc2ccc(-c3c(C)noc3C)cc12 | inactive | –
CC[C@H](C)[C@@H](NC(=O)O[C@@H]1C(=O)c2cc(OC)ccc2O[C@H]1c1cccc(OC)c1)C(=O)OC | inactive | –
CCCCC/C=C\C[C@H](O)/C=C/C=C/C=C/[C@@H](O)CCCC(=O)O | inactive | –
C#CCNc1ccc2c(c1)OC[C@@H](C)NS2(=O)=O | inactive | –
COCOCCn1cc(CN2CCS(=O)(=O)N(Cc3ccc(-c4cccc(N(C)C)c4)cc3)C(CC(C)C)C2=O)nn1 (stereo unspecified) | inactive | –
CCN1C(=S)NC(c2cccc(C(F)(F)F)c2)C(C(=O)OC)=C1C (stereo unspecified) | 95.8% [at 8.59 µM] (inactive) | –
CCOC(=O)C1=C(C)c2ccccc2OC1C(=O)OCC (stereo unspecified) | inactive | –
NNc1nnc(NN)c2ccccc12 | inactive | –
C#C[C@]1(O)CC[C@H]2[C@@H]3CCC4=C/C(=N/O)CC[C@@H]4[C@H]3CC[C@@]21CC | inactive | –
